PubChem BioAssay (NCI)
About 83,000 compounds went through this panel and 20% of them were active in at least one assay; those are over-represented in the sample as a whole.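 The endpoint reported here, percent growth, reads 100 for growth as untreated, 0 for no net growth and -100 for all cells dead.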 A number with no mark means an inactive call. Active and inactive are the calls of the source. How the source made its calls: active means growth percent below 10; inactive means the rest.

Experiments:
Test in all cases: NCI-60 one-dose screen, 48 h (100 = growth as untreated, 0 = no growth, -100 = all killed)
SK-MEL-2 melanoma = details: 10 µM
SN12C renal = details: 10 µM
UO-31 renal = details: 10 µM
TK-10 renal = details: 10 µM unless noted
ACHN renal = details: 10 µM
CAKI-1 renal = details: 10 µM
A498 renal = details: 10 µM
CCRF-CEM leukemia = details: 10 µM
MOLT-4 leukemia = details: 10 µM

SMILES	growth (SK-MEL-2 melanoma)	growth (SN12C renal) [%]	growth (UO-31 renal) [%]	growth (TK-10 renal) [%]	growth (ACHN renal) [%]	growth (CAKI-1 renal)	growth (A498 renal)	growth (CCRF-CEM leukemia)	growth (MOLT-4 leukemia)
CCCCCCCCO	117%	97.5	111	110	105	103%	108%	108%	97.4%
O=C(O)/C=C/c1ccc2c(c1)CCC2	110%	95.4	99.7	107	107	94.5%	111%	83.5%	97.1%
CC(C)(C)n1nc(C2CC2)c(Br)c1NC(=O)c1ccccc1F	103%	102	91.5	103	101	80.8%	101%	–	93.3%
COCCCNC(=O)c1nnn2c1nc(N)c1cc(Cl)ccc12	74.2%	101	71.7	105	104	80.6%	96.4%	–	79.6%
CC(=O)NCc1cc(C)c(C)cc1C	98%	103	83.6	92.6	104	98.8%	118%	–	96.2%
COC(=O)c1ccc(NC(=O)CCl)cc1	66%	76.6	107	88	85.7	83.9%	97.4%	–	72.7%
O=[N+]([O-])c1ccc(/C=C/C=C/c2ccccc2)c(Cl)c1	94.3%	98.3	92.8	121	100	95%	88.9%	90.7%	86.4%
Cc1ccc(S(=O)(=O)O)c(C)c1	112%	103	73.6	101	103	96.3%	94.1%	100%	98.6%
CC(C)=NNC(N)=S	112%	74.4	79.3	113	88.3	83.3%	97.8%	44.2%	60.4%
COc1cc2nn(-c3ccccc3N)nc2cc1OC	106%	106	87.6	109	109	85.6%	82.3%	101%	98.9%
C/C(=N\NC(=O)c1ccccc1N)c1ccccc1O	71.2%	41.1	29.3	27.6	32.3	3.89% (active)	89%	–	19.3%
CCCCCCCCCCC(C)Br (stereo unspecified)	104%	103	91.9	107	102	98.6%	108%	95.3%	95.3%
C=CC(O)CCC (stereo unspecified)	122%	99.5	89.9	102	98.5	92.1%	108%	98.4%	110%
COC(=O)c1ccccc1N(C)C	99.4%	103	87.5	94.8	113	96.2%	79.6%	95.5%	90.1%
CCOC(=O)c1ccc(NC(=S)P(=O)(c2ccccc2)c2ccccc2)cc1	119%	103	92.9	123	102	86.3%	86.3%	69.8%	52.6%
CC1CCCCN1C(=S)Nc1ccc(S(=O)(=O)N2CCCCC2)cc1 (stereo unspecified)	107%	109	89.4	107	99.8	75.8%	70.9%	75.9%	104%
CC(C)CCCC(=O)O	102%	106	95.4	105	104	105%	86.8%	101%	119%

SMILES	growth (SK-MEL-2 melanoma)	growth (SN12C renal) [%]	growth (UO-31 renal) [%]	growth (TK-10 renal) [%]	growth (ACHN renal) [%]	growth (CAKI-1 renal)	growth (A498 renal)	growth (CCRF-CEM leukemia)	growth (MOLT-4 leukemia)
COc1cccc(/C=N/NC(=S)NC2CC3CCC2C3)c1O (stereo unspecified)	69%	57.9	21.8	88.3	32.1	38.2%	51.9%	29.1%	44.8%
O=C1C=C(Nc2ccc([N+](=O)[O-])cc2)c2ccccc2C1=O	-7.97% (active)	39.8	30	80.4	45.8	67.9%	40.6%	38.9%	28.5%
CCOC(=O)C/C(C)=N\O	107%	98.6	81.6	93.4	112	92.8%	111%	–	95.2%
O=C(O)CSCSCC(=O)O	94.8%	104	92.3	93.6	101	96.9%	80.4%	–	101%
CC1(C(=O)O)NC(C(=O)O)Cc2c1[nH]c1ccccc21 (stereo unspecified)	93.7%	95.8	79.5	108	102	96.5%	91.8%	82.8%	88.8%
O=C(O)COCC(=O)O	107%	102	91.4	124	103	97.5%	110%	101%	99.1%
CCN1C(=O)/C(=C/C=C/N(C)c2ccccc2)SC1=S	82.5%	94.4	94.2	85.6	75.7	91.6%	92.8%	92%	89%
O=C(Nc1ccccc1C(=O)NCC1CC1)c1cccs1	113%	100	89.4	114	103	82.7%	106%	–	111%
COc1ccc(-c2cc3c(nn2)-c2ccccc2C3=O)cc1	65.5%	72.7	89.7	32.1	73.5	28.9%	102%	28.6%	57.1%
O=C(NCc1ccco1)Nc1c(Cl)cc(Cl)cc1Cl	75.5%	96.9	84	105	97.2	89.1%	99.5%	–	108%
CC(=O)OCCO	143%	98.5	90.3	114	105	104%	109%	111%	102%
CCO/C=C1\SC(=S)N(c2cccc(C)c2)C1=O	110%	106	79.3	98.9	106	101%	113%	–	95.7%
COc1cc(C2c3cc4c(cc3C3OC(=O)C2C3CO)OCO4)cc(OC)c1OC (stereo unspecified)	7.33% (active)	23.8	38.2	49.6	24.9	37.4%	-7.83% (active)	-7.15% (active)	-9.4% (active)
O=C(/C(=N/O)c1ccccc1)c1ccccc1	121%	94.6	87.9	108	106	100%	91.5%	97.9%	123%
CC1CC(O)C2C3(C)CCCC2(COC3=O)C12CCC1(CCOC1=O)O2 (stereo unspecified)	117%	113	93.3	114	108	94.7%	71%	104%	114%
c1ccc2c(c1)Sc1ccccc1S2	112%	93.2	98.9	99.4	109	103%	94.3%	97.3%	111%
O=C(c1ccc(O)cc1)c1ccc(O)cc1	101%	109	85	95	107	110%	73.9%	106%	102%
